Measurements from PubChem BioAssay (NCATS).
Records with an inconclusive call do not appear. Unless noted, the call rests on the fitted dose curve; in most records, active means well fitted curve in either direction with a large enough effect (not every such curve was filed as active); inconclusive means small, poorly fitted or top-dose-only effect, or another doubt; inactive means flat fitted curve, though single readings scatter.

Key:
[1] = AP1 Signaling Pathway (AID 357); conditions: ME-180 AP-1-bla reporter, EGF-induced, beta-lactamase ratio, 5 h; at 17.2 µM (top of the series) unless noted;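 further: ME-180 reporter cells stimulated with EGF at its EC50 level; on the % scale 0 is the no-effect control and ±100 the full control effect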
Method in brief: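 First, ME-180 AP-1-bla cells were cultured overnight at 37 °C in low-serum Opti-MEM. Next, titrated compounds with EC50 EGF were incubated 5 hours. Finally, CCF4 was added for 2.5 hours and the 460/530 nm ratio recorded.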

[2] = NFAT Signaling Pathway (AID 444); conditions: Jurkat NFAT-bla M1, carbachol, beta-lactamase ratio, 5 h; at 17.2 µM (top of the series) unless noted;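 further: carbachol stimulus at about its EC50 of 1 µM final; on the % scale 0 is the no-effect control and ±100 the full control effect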
Method in brief: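 Jurkat cells with NFAT-driven β-lactamase reporter and co-expressed M1 receptor, stimulated with carbachol (final 1 uM, ~EC50), compound titration, 5 h at 37 °C. CCF4 loaded 1 h at RT; 460/530 nm ratio gave %activity and AC50.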

[3] = Stat Signaling Pathway (AID 446); conditions: ME-180 SIE beta-lactamase reporter, IL-6 stimulated, 5 h; at 17.2 µM (top of the series) unless noted;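 further: ME-180 cervical cancer cells given 40 pM IL-6 alongside compound; SIE-controlled beta-lactamase reporter measured as 460/530 nm FRET emission ratio; on the % scale 0 is the no-effect control and ±100 the full control effect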
Method in brief: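 ME-180 SIE-bla cells; overnight plating; cpd + IL-6 40 pM, 5 h, 37 C; LiveBLAzer 2.5 h RT; 460/530 nm emission ratio. Normalized to 300 pM IL-6 and 125 nM JAK inhibitor controls.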

[4] = target: Glucocorticoid receptor (Homo sapiens) (UniProt P04150); test: GR-GFP Redistribution (AID 450;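 active means compounds whose dose series gives a full or clear partial fitted curve of increased nuclear translocation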; further: potency means the concentration at half of the fitted maximal effect); conditions: U2OS GR-GFP nuclear translocation, laser cytometry, 2 h; series mostly up to 20.6 µM
Sequence of Glucocorticoid receptor (Homo sapiens) (P04150 whole entry, looked up): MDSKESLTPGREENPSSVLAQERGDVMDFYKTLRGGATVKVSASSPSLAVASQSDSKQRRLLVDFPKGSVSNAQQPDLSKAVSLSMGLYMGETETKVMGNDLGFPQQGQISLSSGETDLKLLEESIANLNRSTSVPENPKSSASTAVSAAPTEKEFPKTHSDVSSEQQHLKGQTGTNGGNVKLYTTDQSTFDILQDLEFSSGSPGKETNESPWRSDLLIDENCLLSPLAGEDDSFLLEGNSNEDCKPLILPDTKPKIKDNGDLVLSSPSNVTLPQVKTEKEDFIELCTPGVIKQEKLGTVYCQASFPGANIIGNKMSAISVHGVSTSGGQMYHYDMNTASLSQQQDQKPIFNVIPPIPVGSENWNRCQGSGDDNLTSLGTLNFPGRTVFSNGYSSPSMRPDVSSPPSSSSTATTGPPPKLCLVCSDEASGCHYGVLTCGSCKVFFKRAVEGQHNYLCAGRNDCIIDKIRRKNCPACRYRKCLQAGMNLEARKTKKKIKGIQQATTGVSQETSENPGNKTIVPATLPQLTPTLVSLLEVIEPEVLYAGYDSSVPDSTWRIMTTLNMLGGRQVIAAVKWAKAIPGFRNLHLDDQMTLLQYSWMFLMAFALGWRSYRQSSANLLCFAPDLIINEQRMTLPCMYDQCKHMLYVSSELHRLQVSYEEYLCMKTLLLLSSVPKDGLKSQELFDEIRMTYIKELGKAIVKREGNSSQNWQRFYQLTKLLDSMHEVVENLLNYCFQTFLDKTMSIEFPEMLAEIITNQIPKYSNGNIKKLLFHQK

CCOc1cccc(-c2nn3c(-c4ccccn4)nnc3s2)c1
inactive: activity change, negative = inhibition [1] -15% | activity change, negative = inhibition [2] -14.4% | activity, negative = inhibition [3] -1.87% | Potency [4] > 20.6 µM

COc1ccc(OCC(O)CN2C(=O)NC(C)(C)C2=O)cc1 (stereo not drawn)
inactive: activity change, negative = inhibition [1] -11.2% | activity change, negative = inhibition [2] 0.93% | activity, negative = inhibition [3] 9.74% | Potency [4] > 20.6 µM

CCOC(=O)c1ccc(NC(=O)CCC(CC)C(=O)O)cc1 (stereo not drawn)
inactive: activity change, negative = inhibition [1] -2.51% | activity change, negative = inhibition [2] -11.6% | activity, negative = inhibition [3] 3.77% | Potency [4] > 20.6 µM

Cn1c(O)c(C=Nc2ccc(Cc3ccncc3)cc2)c(=O)n(C)c1=O
inactive: activity change, negative = inhibition [1] -2.77% | activity change, negative = inhibition [2] -10.1% | activity, negative = inhibition [3] -1.74% | Potency [4] > 20.6 µM

CC1(C)CC(=O)C2=C(C1)OC(N)=C(C#N)[C@@]21C(=O)N(CC(N)=O)c2ccccc21
inactive: activity change, negative = inhibition [1] 10.8% | activity change, negative = inhibition [2] 4.51% | activity, negative = inhibition [3] -18.4% | Potency [4] > 20.6 µM

COc1ccccc1N(Cc1cc2cccc(C)c2[nH]c1=O)C(=O)C(C)C
inactive: activity change, negative = inhibition [1] -14.8% | activity change, negative = inhibition [2] 11.3% | activity, negative = inhibition [3] -8.46% | Potency [4] > 20.6 µM

O=C(Nc1ccccn1)NC(C(F)(F)F)C(F)(F)F
inactive: activity change, negative = inhibition [1] -3.59% | activity change, negative = inhibition [2] 6.68% | activity, negative = inhibition [3] -3.68% | Potency [4] > 20.6 µM

Cc1nc2sc(C#N)c(N)c2c2c1CCCC2
inactive: activity change, negative = inhibition [1] -15.7% | activity change, negative = inhibition [2] -7.96% | activity, negative = inhibition [3] -6.2% | Potency [4] > 20.6 µM

CCOC(=O)c1[nH]c2ccc(C)cc2c1N
inactive: activity change, negative = inhibition [1] -6% | activity change, negative = inhibition [2] -1.75% | activity, negative = inhibition [3] -1.27% | Potency [4] > 20.6 µM

COc1cccc(C2/C(=C(\O)c3ccc4c(c3)OCCO4)C(=O)C(=O)N2CCCN(C)C)c1OC (stereo not drawn)
inactive: activity change, negative = inhibition [1] 4.3% | activity change, negative = inhibition [2] 5.21% | activity, negative = inhibition [3] 4.4% | Potency [4] > 20.6 µM

CC(=O)c1c(N)nc2n(c1=O)CCCCC2
inactive: activity change, negative = inhibition [1] -12.6% | activity change, negative = inhibition [2] -9.74% | activity, negative = inhibition [3] 9.48% | Potency [4] > 20.6 µM

Cc1ccc(/C=N/n2nnnc2N)o1
inactive: activity change, negative = inhibition [1] 2.97% | activity change, negative = inhibition [2] -0.388% | activity, negative = inhibition [3] -5.51% | Potency [4] > 20.6 µM

C=CCNc1nc(-c2ccc(O)c(C(N)=O)c2)cs1
inactive: activity change, negative = inhibition [1] -14.5% | activity change, negative = inhibition [2] 25.2% | activity, negative = inhibition [3] -12.3% | Potency [4] > 20.6 µM

CCN(CC)CCN1C(=O)C(=O)/C(=C(/O)c2c(C)[nH]c(C(=O)OC)c2C)C1c1ccco1 (stereo not drawn)
inactive: activity change, negative = inhibition [1] 6.74% | activity change, negative = inhibition [2] -2.14% | activity, negative = inhibition [3] -0.9% | Potency [4] > 20.6 µM

C=C1C2(C(=O)Nc3nccs3)CCC(C2)C1(C)C (stereo not drawn)
inactive: activity change, negative = inhibition [1] -7.92% | activity change, negative = inhibition [2] 25.1% | activity, negative = inhibition [3] -0.516% | Potency [4] > 20.6 µM

CCN(CC)CCN1C(=O)C(O)=C(C(=O)c2ccco2)C1c1ccccn1 (stereo not drawn)
inactive: activity change, negative = inhibition [1] -3.97% | activity change, negative = inhibition [2] -0.0336% | activity, negative = inhibition [3] 3.83% | Potency [4] > 20.6 µM

CC(=O)NCC(=O)OCN1C(=O)c2ccccc2C1=O
inactive: activity change, negative = inhibition [1] 10.5% | activity change, negative = inhibition [2] -1.05% | activity, negative = inhibition [3] 0.512% | Potency [4] > 20.6 µM
